# Reference: the supplement of paper PMC11001985
# Values without a mark were called inactive.
# Compound: C#CCNC(=O)CCSSCCC(=O)NCCc1ccc(C=O)c(C=O)c1
# Test: lysine labeling ratio R10:1 (500 µM / 50 µM probe), SILAC-ABPP in living cells; higher = lower intrinsic lysine reactivity toward the probe, active = 2 or less
# Conditions: HeLa; probe concentrations 500 vs 50 µM
# Outline: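 Forward and reverse SILAC label swaps were used with living light and heavy HeLa cells in PBS at room temperature, which were given an alkyne-tagged, disulfide-linked lysine probe at 50 µM or 500 µM. R is the per-lysine filtered median high-probe/low-probe MS1 peptide ratio, with the median then taken across both swap directions. Values are limited to 20.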
# UniProt Q13813, sequence (Q13813 whole entry): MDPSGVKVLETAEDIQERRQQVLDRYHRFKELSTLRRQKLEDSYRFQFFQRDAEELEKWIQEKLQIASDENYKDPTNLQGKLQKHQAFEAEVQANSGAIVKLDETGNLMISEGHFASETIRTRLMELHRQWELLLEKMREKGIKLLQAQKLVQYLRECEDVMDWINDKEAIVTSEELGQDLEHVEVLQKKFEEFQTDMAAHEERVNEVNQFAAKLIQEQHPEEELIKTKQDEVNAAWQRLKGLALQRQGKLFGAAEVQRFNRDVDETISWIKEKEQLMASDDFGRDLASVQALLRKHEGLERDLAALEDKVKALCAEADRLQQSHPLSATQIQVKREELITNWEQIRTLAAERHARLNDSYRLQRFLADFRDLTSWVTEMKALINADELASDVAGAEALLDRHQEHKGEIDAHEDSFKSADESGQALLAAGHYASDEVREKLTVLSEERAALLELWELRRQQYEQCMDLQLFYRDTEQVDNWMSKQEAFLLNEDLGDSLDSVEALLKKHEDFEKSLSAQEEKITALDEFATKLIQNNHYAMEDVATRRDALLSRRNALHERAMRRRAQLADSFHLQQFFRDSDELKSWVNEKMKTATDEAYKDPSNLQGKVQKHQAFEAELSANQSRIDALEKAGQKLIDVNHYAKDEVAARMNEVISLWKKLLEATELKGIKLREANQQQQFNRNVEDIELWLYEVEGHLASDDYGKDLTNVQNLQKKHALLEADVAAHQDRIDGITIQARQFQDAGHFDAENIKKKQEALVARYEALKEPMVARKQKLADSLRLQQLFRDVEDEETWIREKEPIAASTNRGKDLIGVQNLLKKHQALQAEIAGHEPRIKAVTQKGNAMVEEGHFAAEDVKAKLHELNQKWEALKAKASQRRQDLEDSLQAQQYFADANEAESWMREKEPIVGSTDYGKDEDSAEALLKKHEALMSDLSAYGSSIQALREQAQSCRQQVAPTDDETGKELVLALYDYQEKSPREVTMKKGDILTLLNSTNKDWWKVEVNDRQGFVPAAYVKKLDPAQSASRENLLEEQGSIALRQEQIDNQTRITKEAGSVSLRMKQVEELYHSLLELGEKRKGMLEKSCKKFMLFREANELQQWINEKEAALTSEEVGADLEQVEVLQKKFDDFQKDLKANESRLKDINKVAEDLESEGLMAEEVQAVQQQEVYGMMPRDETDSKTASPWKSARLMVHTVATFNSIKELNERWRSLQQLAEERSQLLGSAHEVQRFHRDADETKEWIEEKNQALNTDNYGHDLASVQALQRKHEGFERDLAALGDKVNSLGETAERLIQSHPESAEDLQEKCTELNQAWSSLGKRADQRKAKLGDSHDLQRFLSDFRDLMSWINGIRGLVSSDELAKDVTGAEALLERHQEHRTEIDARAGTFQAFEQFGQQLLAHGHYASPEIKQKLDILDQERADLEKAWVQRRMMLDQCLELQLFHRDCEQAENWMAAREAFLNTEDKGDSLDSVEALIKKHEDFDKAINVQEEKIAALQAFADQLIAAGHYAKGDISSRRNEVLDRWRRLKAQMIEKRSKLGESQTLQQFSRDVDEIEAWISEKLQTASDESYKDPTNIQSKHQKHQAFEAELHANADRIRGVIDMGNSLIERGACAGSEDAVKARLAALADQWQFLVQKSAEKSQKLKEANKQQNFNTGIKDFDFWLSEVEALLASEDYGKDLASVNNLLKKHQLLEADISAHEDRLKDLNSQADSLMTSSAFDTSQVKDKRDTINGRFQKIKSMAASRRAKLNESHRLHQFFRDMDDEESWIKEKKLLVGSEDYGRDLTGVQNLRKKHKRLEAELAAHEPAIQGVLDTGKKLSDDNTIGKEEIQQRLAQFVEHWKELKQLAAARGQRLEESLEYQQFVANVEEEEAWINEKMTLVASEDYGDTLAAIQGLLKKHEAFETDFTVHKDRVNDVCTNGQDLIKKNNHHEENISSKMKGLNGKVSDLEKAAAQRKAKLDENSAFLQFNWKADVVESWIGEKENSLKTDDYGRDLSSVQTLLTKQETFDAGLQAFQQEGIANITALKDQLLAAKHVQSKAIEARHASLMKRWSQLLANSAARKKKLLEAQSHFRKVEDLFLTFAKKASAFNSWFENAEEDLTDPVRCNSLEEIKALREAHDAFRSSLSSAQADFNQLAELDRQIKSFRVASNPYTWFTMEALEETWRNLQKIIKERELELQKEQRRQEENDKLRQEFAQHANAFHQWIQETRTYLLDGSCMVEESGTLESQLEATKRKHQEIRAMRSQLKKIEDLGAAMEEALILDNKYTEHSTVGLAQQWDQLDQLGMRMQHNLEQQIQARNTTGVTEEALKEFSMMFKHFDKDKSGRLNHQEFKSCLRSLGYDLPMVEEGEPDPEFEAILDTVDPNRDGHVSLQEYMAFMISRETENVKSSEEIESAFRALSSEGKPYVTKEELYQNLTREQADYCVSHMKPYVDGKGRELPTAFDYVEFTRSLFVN
# UniProt P07942, sequence (P07942 whole entry): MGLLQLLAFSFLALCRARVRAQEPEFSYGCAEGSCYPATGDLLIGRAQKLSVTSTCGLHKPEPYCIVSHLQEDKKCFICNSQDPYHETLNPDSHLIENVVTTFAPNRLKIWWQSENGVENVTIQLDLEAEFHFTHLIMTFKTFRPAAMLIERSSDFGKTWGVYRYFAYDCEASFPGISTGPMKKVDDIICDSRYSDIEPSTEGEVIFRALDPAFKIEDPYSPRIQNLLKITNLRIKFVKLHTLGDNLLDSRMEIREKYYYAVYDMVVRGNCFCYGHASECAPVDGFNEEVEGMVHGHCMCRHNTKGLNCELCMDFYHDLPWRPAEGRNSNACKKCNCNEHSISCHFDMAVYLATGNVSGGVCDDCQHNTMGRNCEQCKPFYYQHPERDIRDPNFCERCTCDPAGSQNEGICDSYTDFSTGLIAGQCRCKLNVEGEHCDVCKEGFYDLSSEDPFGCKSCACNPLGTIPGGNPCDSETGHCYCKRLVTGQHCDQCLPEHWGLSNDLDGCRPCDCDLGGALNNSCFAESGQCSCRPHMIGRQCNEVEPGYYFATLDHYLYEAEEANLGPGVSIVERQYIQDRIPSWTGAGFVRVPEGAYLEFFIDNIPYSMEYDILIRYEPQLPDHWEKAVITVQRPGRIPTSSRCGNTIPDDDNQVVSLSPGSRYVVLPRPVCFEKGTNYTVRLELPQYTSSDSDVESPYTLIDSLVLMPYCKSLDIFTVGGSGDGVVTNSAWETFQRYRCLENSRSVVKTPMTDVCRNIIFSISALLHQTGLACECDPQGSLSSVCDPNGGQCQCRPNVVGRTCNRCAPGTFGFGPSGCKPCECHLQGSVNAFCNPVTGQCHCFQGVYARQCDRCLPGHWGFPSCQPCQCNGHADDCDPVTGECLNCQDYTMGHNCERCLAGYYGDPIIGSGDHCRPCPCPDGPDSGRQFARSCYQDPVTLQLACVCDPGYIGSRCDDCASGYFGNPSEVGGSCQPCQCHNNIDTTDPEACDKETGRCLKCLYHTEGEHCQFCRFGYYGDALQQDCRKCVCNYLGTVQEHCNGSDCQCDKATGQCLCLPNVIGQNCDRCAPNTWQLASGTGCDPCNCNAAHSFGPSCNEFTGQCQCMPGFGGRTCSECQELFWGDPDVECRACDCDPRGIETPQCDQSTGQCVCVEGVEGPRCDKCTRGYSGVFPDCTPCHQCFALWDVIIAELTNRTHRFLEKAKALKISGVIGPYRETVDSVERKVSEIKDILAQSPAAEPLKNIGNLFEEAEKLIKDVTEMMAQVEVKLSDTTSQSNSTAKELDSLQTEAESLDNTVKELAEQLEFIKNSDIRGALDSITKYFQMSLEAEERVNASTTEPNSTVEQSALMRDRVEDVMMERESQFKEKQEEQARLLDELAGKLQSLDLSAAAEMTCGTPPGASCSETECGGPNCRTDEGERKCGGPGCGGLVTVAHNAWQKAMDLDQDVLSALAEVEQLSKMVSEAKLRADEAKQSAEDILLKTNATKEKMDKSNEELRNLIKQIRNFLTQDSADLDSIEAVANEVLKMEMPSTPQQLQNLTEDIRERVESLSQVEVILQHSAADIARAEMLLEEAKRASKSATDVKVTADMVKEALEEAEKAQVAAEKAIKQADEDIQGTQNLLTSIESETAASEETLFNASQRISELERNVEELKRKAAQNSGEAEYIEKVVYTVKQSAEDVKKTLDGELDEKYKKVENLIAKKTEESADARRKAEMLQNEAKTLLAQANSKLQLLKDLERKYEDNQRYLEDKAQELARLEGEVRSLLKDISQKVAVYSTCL
# UniProt Q8N8S7, sequence (Q8N8S7 whole entry): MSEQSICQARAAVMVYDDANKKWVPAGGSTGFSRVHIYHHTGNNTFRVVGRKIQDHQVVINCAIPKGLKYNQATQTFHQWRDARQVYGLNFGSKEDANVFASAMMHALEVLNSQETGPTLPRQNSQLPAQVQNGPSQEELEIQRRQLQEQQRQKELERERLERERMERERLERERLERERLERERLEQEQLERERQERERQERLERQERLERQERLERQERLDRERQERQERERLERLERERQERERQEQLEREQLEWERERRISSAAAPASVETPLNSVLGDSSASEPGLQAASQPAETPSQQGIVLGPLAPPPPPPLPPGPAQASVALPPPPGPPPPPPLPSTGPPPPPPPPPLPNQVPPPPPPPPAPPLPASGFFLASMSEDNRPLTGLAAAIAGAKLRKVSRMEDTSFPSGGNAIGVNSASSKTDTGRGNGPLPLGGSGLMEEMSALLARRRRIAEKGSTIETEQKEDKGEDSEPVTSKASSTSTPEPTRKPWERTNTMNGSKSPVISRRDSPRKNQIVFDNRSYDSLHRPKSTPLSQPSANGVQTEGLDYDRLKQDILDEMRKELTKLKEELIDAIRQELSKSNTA
row,Target,lysine labeling ratio R10:1
1,NOTCH1 (lysine site: K1607) (UniProt P46531),6.4
2,UniProt P62273 (lysine site: K13),1.45 (active)
3,TNKS1BP1 (lysine site: K1676) (UniProt Q9C0C2),2.22
4,INSR (lysine site: K903) (UniProt P06213),2.04
5,L1CAM (lysine site: K301) (UniProt P32004),4.21
6,GPI (lysine site: K12) (UniProt P06744),0.867 (active)
7,UniProt P41250 (lysine site: K646),2.94
8,THBS1 (lysine site: K968) (UniProt P07996),1.48 (active)
9,ANPEP (lysine site: K923) (UniProt P15144),2.33
10,PTBP1 (lysine site: K428) (UniProt P26599),3.97
11,SPTAN1 (lysine site: K803) (UniProt Q13813),1.86 (active)
12,UniProt Q16363 (lysine site: K1068),2.52
13,CD46 (lysine site: K224) (UniProt P15529),6.48
14,HNRNPM (lysine site: K716) (UniProt P52272),1.35 (active)
15,LAMB1 (lysine site: K1370) (UniProt P07942),1.61 (active)
16,CLTC (lysine site: K619) (UniProt Q00610),2.75
17,C3 (lysine site: K1546) (UniProt P01024),4.18
18,ASPH (lysine site: K552) (UniProt Q12797),4.2
19,SPTAN1 (lysine site: K2205) (UniProt Q13813),6.67
20,EPHA2 (lysine site: K162) (UniProt P29317),5.99
21,ENAH (lysine site: K559) (UniProt Q8N8S7),2.92
22,IGF2R (lysine site: K1579) (UniProt P11717),0.605 (active)
23,UniProt P62249 (lysine site: K131),2.97
